Consider 31 molecules from PMC11995724, “Antibiotic target discovery by integrated phenotypic and activity-based profiling of electrophilic fragments” (Cell chemical biology, 2025).

The whole screen tested about 3,200 compounds, of which about 110 (3.4%) showed an effect of 50% or more. Many of the other results were omitted from the sample, so strong results are more common in it than they were.

For the assay, the system named is T1, V. cholerae SAD30.
T1 construct: SAD30
More on the design: species or system S. aureus MSSA476 (TSB) or V. cholerae SAD30 (LB); 384-well bacterial growth screen at 25 uM, OD600 relative to DMSO control. The settings on record: relative growth, OD600, LB; 25 µM; inhibitor.
With `O=C(CCl)NCCS(=O)(=O)N1CCc2ccccc21` [6-H04, 2-chloro-N-[2-(2,3-dihydro-1H-indole-1-sulfonyl)ethyl]acetamide], the “% of control remaining” value is listed as 103.138%.
In the case of `CC(NC(=O)C(C#N)=Cc1ccco1)c1cccc(-n2cccn2)c1` (stereo not drawn) [9-J04, 2-cyano-3-(furan-2-yl)-N-{1-[3-(1H-pyrazol-1-yl)phenyl]ethyl}prop-2-enamide], the “% of control remaining” value came out at 81.5092%.
Then `Cc1cc(C(=O)CCl)c(C)n1-c1ccc(C(F)(F)F)cc1` [10-J14, 2-chloro-1-{2,5-dimethyl-1-[4-(trifluoromethyl)phenyl]-1H-pyrrol-3-yl}ethan-1-one], with 98.4999%; and `O=C(CCl)Cc1cccc(Cl)c1` [10-E17, 1-chloro-3-(3-chlorophenyl)propan-2-one], with 7.481%.
In the case of `CS(=O)(=O)N1CCCc2cc(C(=O)CCl)ccc21` [10-H19, 2-chloro-1-(1-methanesulfonyl-1,2,3,4-tetrahydroquinolin-6-yl)ethan-1-one], the “% of control remaining” value was 22.9106%.
The value for `COc1ccccc1NC(=O)C(C)Cl` (stereo not drawn) [5-L20, 2-chloro-N-(2-methoxyphenyl)propanamide] was 97.5097%.
`COc1cc(Cl)c(C)cc1NC(=O)C(C#N)=CC=Cc1ccccc1` [8-A21, N-(4-chloro-2-methoxy-5-methylphenyl)-2-cyano-5-phenylpenta-2,4-dienamide]: the “% of control remaining” value is recorded as 93.0659%.
Then `N#CC(=Cc1cc2ccccc2o1)C(=O)NCc1ccco1` [9-O08, 3-(1-benzofuran-2-yl)-2-cyano-N-[(furan-2-yl)methyl]prop-2-enamide], with 80.4215%; and `Cc1oc(C(N)=O)cc1C(=O)CCl` [10-M05, 4-(2-chloroacetyl)-5-methylfuran-2-carboxamide], with 20.4169%; and `O=C(CCl)Nc1ccc(SC(F)F)cc1` [4-B10, 2-chloro-N-{4-[(difluoromethyl)sulfanyl]phenyl}acetamide], with 104.205%.
Then `N#Cc1ccccc1N1C(=O)C=CC1=O` [10-B13, 2-(2,5-dioxo-2,5-dihydro-1H-pyrrol-1-yl)benzonitrile], with 22.7547%; and `Cn1ccc(C(=O)CCl)c1` [10-D08, 2-chloro-1-(1-methyl-1H-pyrrol-3-yl)ethan-1-one], with 103.176%; and `O=C1C=CC(=O)N1CCc1ccc(F)cc1` [10-C21, 1-[2-(4-fluorophenyl)ethyl]-2,5-dihydro-1H-pyrrole-2,5-dione], with 34.7555%.
Consider `Cc1cc(C(=O)CCl)co1` [10-A13, 2-chloro-1-(5-methylfuran-3-yl)ethan-1-one], for which the “% of control remaining” value is on record as 114.397%.
Then `N#CC(=Cc1cccc(-c2ccncc2)c1)C(=O)NCc1ccco1` [9-B06, 2-cyano-N-[(furan-2-yl)methyl]-3-[3-(pyridin-4-yl)phenyl]prop-2-enamide], with 87.4915%; and `O=C1CCc2cc(C(=O)CCl)c(F)cc2N1` [10-O20, 6-(2-chloroacetyl)-7-fluoro-1,2,3,4-tetrahydroquinolin-2-one], with 36.6258%; and `O=C(CCl)Nc1c(Cl)cccc1C(F)(F)F` [5-B04, 2-chloro-N-[2-chloro-6-(trifluoromethyl)phenyl]acetamide], with 98.0141%.
Then `CC(Cl)C(=O)NCCc1nc2cc(F)ccc2s1` (stereo not drawn) [7-P11, 2-chloro-N-[2-(5-fluoro-1,3-benzothiazol-2-yl)ethyl]propanamide], with 81.4142%.
Turning to `O=C(CCl)NC(c1ccccc1)C1CCCC1` (stereo not drawn) [6-O18, 2-chloro-N-[cyclopentyl(phenyl)methyl]acetamide], the “% of control remaining” value came to 92.0656%.
Then `Cc1cc(C(=O)CCl)c(C)c(C)c1C` [10-I06, 2-chloro-1-(2,3,4,5-tetramethylphenyl)ethan-1-one], with 98.9675%; and `C=CC(=O)N1CCCC(c2nc(N(C)C)no2)C1` (stereo not drawn) [3-A13, 1-{3-[3-(dimethylamino)-1,2,4-oxadiazol-5-yl]piperidin-1-yl}prop-2-en-1-one], with 112.204%; and `O=C(CCl)c1c[nH]c(C(=O)N2CCCC2)c1` [10-A16, 2-chloro-1-[5-(pyrrolidine-1-carbonyl)-1H-pyrrol-3-yl]ethan-1-one], with 108.475%.
The value for `C=CC(=O)N1CCCC(c2nn(C)cc2C(N)=O)C1` (stereo not drawn) [1-D07, 1-methyl-3-[1-(prop-2-enoyl)piperidin-3-yl]-1H-pyrazole-4-carboxamide] was 92.9746%; that for `N#CC(=Cc1c(F)cccc1F)C(=O)Nc1ccccc1F` [9-J12, 2-cyano-3-(2,6-difluorophenyl)-N-(2-fluorophenyl)prop-2-enamide] was 94.2896%.
`Cn1cc(C(=O)CCl)cc1C(N)=O` [10-J06, 4-(2-chloroacetyl)-1-methyl-1H-pyrrole-2-carboxamide]: the “% of control remaining” value is 97.5648%.
Then `CCC(=O)N1CCc2cc(C(=O)CCl)ccc21` [10-C22, 1-[5-(2-chloroacetyl)-2,3-dihydro-1H-indol-1-yl]propan-1-one], with 119.54%.
As for `CC(Cl)C(=O)Nc1cccc(Cl)c1` (stereo not drawn) [5-H22, 2-chloro-N-(3-chlorophenyl)propanamide], the “% of control remaining” value is 106.42%.
Then `O=C(CCl)NC(c1cc(F)ccc1F)C(F)F` (stereo not drawn) [7-F22, 2-chloro-N-[1-(2,5-difluorophenyl)-2,2-difluoroethyl]acetamide], with 92.5161%; and `CN(C)S(=O)(=O)c1cccc(NC(=O)CCl)c1` [4-J08, 2-chloro-N-[3-(dimethylsulfamoyl)phenyl]acetamide], with 94.3714%.
Then `COc1ccc(NC(=O)C(C)Cl)c([N+](=O)[O-])c1` (stereo not shown) [6-B08, 2-chloro-N-(4-methoxy-2-nitrophenyl)propanamide], with 90.3972%; and `C=CC(=O)Nc1ccccc1Sc1nncs1` [1-G04, N-[2-(1,3,4-thiadiazol-2-ylsulfanyl)phenyl]prop-2-enamide], with 100.149%.
